Among the data in PubChem BioAssay (EPA / NIEHS) are outcome and AC50 values, retold here.

Test [1] can be described thus: ACEA_ER_80hr: ACEA Biosciences xCELLigence Real-Time Cell Analysis on Estrogen Receptor Agonism for Proliferation (AID 2282667; active means hit-call score of the fitted dose curve at least 0.9, where 1 is the maximum). The following applies: T47D proliferation, impedance (xCELLigence), 80 h. In outline:
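Estrogen-driven proliferation is captured as electrode impedance in T47D cells 80 h after compound addition. Test articles ran at 8 concentrations, 1:4 dilutions from 100 uM final, in two replicate plates.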

Test [2] is described as follows: ATG_CRE_CIS: Attagene CIS-FACTORIAL HepG2 Assay for human cAMP Responsive Element (CRE) binding protein 3 (AID 2282926). The settings on record: HepG2 CRE cis-reporter, Attagene multiplexed mRNA; actives raise or lower the signal. An outline of the steps:
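Liver-derived HepG2, transfected with a CRE-containing reporter panel, exposed 24 h; transcript levels sized and quantified by capillary electrophoresis of labelled amplicons; signal changes either way referenced to vehicle.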

Test [3] concerns the target CCAAT/enhancer-binding protein beta (Homo sapiens) (UniProt P17676). Briefly: ATG_C_EBP_CIS: Attagene CIS-FACTORIAL HepG2 Assay for human CCAAT/Enhancer Binding Protein (C/EBP) beta (AID 2282927). The settings on record: HepG2 Attagene cis-factorial transcription factor reporter; actives raise or lower the signal. In outline:
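Chemical-treated HepG2 cells (24 h) bearing cis-regulated reporter constructs were processed for total RNA, then reverse transcription, PCR amplification, fluorescent primer extension and fragment analysis; gain- and loss-of-signal were fitted against DMSO.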

Test [4] can be described thus: ATG_CMV_CIS: Attagene CIS-FACTORIAL HepG2 Assay for human CMV (Internal Marker) (AID 2282928).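 Further: endpoint acts as a background internal control marker rather than a target.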 The following applies: HepG2 CMV promoter reporter, transcription factor profiling; actives raise or lower the signal. An outline of the steps: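 Reporter transcripts from transfected HepG2 cells are isolated after 24 h of chemical dosing, reverse-transcribed and amplified. Fragments labeled with 6-FAM are cut with HpaI and quantified by capillary electrophoresis; DMSO defines baseline.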

The nature of test [5]: ATG_DR4_LXR_CIS: Attagene CIS-FACTORIAL HepG2 Assay for human Liver X Receptor (LXR), DR4 submotif (AID 2282929). The following applies: HepG2 Attagene DR4 cis-reporter, mRNA transcription; actives raise or lower the signal. In outline: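 HepG2, transient MRTU transfection, cis-element (DR4) promoter; 24 h compound exposure; total RNA → oligo(dT) RT → PCR → 6-FAM primer extension → HpaI cut → CE. Gain/loss vs DMSO, bidirectional fit.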

Test [6] concerns the target Aryl hydrocarbon receptor (Homo sapiens) (UniProt P35869). Kind of test: ATG_Ahr_CIS: Attagene CIS-FACTORIAL HepG2 Assay for human Aryl Hydrocarbon Receptor (Ahr) (AID 2282930). The following applies: HepG2 AhR cis-factorial reporter transcription; actives raise or lower the signal. In outline:
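Following 24 h of chemical dosing, transfected HepG2 liver cells with cis-driven reporter units were lysed for RNA; reporter mRNA was quantified via RT-PCR and capillary electrophoresis, and responses fitted bidirectionally from DMSO.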

Test [7] is described as follows: ATG_AP_1_CIS: Attagene CIS-FACTORIAL HepG2 Assay for human Activator Protein 1 (AP-1) (AID 2282931). The following applies: HepG2 Attagene cis-factorial AP-1 reporter mRNA; actives raise or lower the signal. In outline: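 Transient MRTU transfection of HepG2 → 24 h chemical treatment → RNA isolation, RT-PCR, 6-FAM labelling, HpaI digest → capillary electrophoresis. Fit: bidirectional, DMSO negative control.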

The nature of test [8]: ATG_AP_2_CIS: Attagene CIS-FACTORIAL HepG2 Assay for human Activator Protein 2 (AP-2) (AID 2282932). The settings on record: HepG2 AP-2 cis-reporter, Attagene transcription factor profiling; actives raise or lower the signal. An outline of the steps: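 Cells (HepG2) transfected with promoter-driven reporter constructs, treated 24 h. Total RNA reverse-transcribed, reporter cDNA PCR-amplified, FAM-labelled by primer extension, digested, resolved by capillary electrophoresis. Activity fitted both directions versus DMSO.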

Test [9] is described as follows: ATG_BRE_CIS: Attagene CIS-FACTORIAL HepG2 Assay for human Bone Morphogenetic Protein (BMP) Response Element (BRE) (AID 2282933). The following applies: HepG2 BMP response element reporter, Attagene transcription factor profiling; actives raise or lower the signal. An outline of the steps:
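HepG2 cells transiently transfected with multiplexed cis-element reporter units were dosed with chemical for 24 h. Reporter mRNA was measured by RT-PCR with fluorescent labelling, HpaI digestion and capillary electrophoresis; bidirectional fitting relative to DMSO.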

The target in test [10] is Retinoic acid receptor alpha (Homo sapiens) (UniProt P10276). Kind of test: ATG_DR5_RAR_CIS: Attagene CIS-FACTORIAL HepG2 Assay for human Retinoic Acid Receptor Alpha (RARE), DR5 submotif (AID 2282934). The settings on record: HepG2 Attagene cis-factorial RARE DR5 reporter, mRNA; actives raise or lower the signal. In outline:
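Transfected HepG2 reporter cells are exposed to chemicals for 24 h. Then RNA is extracted and the DR5 element reporter transcript is measured by RT-PCR and capillary electrophoresis, with bidirectional curve fitting relative to DMSO.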

Structures are written as SMILES. Inconclusive results are not listed. Calls of active or inactive are those of the source. How the source made its calls, unless noted: active means hit-call score of the fitted dose curve at least 0.9, where 1 is the maximum; inactive means score below 0.9.

Sequence of CCAAT/enhancer-binding protein beta (Homo sapiens) (P17676 whole entry, looked up, the tested form may be a part): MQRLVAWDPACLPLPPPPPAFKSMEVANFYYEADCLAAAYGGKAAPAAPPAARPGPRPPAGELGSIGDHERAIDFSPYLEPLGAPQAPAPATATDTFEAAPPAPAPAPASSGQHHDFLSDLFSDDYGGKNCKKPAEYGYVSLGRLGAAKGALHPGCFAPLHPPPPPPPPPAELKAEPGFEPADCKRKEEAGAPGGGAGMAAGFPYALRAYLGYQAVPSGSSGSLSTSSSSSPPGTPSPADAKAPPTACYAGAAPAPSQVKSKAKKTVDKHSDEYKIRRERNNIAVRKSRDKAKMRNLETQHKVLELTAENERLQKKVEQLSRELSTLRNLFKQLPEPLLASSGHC
Sequence of Retinoic acid receptor alpha (Homo sapiens) (P10276 whole entry, looked up): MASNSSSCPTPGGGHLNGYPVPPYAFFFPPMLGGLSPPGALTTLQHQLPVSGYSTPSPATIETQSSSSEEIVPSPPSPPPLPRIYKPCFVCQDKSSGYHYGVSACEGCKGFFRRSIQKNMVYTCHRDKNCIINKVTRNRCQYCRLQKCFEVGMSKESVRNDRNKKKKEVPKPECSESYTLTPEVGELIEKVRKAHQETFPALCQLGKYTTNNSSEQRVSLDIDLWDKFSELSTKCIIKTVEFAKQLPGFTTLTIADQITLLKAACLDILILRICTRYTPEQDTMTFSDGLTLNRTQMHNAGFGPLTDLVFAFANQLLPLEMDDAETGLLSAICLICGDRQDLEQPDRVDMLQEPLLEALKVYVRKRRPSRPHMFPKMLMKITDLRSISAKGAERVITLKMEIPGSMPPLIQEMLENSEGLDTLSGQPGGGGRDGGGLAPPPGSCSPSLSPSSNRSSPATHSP
Sequence of Aryl hydrocarbon receptor (Homo sapiens) (P35869 whole entry, looked up): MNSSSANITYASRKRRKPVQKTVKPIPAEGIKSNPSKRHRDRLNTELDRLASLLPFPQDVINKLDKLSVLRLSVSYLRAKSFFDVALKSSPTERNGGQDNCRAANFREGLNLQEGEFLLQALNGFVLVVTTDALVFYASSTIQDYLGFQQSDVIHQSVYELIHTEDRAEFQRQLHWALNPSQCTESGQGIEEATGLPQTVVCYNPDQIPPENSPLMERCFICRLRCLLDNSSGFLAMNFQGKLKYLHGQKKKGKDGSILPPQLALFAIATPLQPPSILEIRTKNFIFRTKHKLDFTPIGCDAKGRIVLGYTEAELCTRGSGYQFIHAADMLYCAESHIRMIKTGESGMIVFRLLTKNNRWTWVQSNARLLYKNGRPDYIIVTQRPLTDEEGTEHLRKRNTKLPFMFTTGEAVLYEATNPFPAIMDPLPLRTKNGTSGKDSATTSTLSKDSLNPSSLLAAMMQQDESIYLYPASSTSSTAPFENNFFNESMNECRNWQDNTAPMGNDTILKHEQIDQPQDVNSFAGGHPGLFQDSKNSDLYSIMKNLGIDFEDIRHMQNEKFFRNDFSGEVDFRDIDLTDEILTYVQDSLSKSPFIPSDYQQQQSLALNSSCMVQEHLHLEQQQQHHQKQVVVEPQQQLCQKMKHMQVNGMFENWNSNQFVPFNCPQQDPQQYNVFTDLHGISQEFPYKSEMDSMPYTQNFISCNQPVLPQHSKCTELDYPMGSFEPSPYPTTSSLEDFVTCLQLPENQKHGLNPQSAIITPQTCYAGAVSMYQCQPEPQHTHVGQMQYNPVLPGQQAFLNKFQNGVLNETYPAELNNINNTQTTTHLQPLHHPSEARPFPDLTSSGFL

For the compound `CC1(C)C(=O)N(CO)C(=O)N1CO`, the call in test [1], in test [2], in test [3], in test [4], in [5] and in [6] was inactive. The outcome in [7], in test [8], in test [9] and in test [10] was inactive.
In general, AC50 refers to the concentration at which the activity in the assay is half-maximal. As to `COC(C=C(C)CCC=C(C)C)OC`, the compound was classed as inactive in test [1], in [2], in test [3], in test [4], in test [5] and in test [6]. Further, the outcome in test [8], in test [9] and in test [10] was inactive. Moreover, the AC50 in test [7] is 146 µM (active).
Consider `CCN1CN(CC)CN(CC)C1`, for which the compound was classed as inactive in [1], in [6], in test [7], in test [8], in [9] and in test [10]. In addition, the AC50 is 162 µM (active) in [2], 175 µM (active) in test [3], 140 µM (active) in [4] and 139 µM (active) in test [5].
`C1CNCCN1`: the compound was called inactive in test [1], in [2], in test [3], in test [4], in test [5] and in test [6]. The compound was called inactive in test [7], in [8], in test [9] and in [10].
With `CCc1cccc(CC)c1`, the result in test [1], in test [2], in [3], in test [4], in test [5] and in test [6] was inactive. The compound was classed as inactive in [7], in test [8], in test [9] and in [10].
In the case of `O=C(OCc1ccccc1)c1ccc(O)cc1`, the AC50 is 10.5 µM (active) in test [1] and 123 µM (active) in test [9]. Moreover, the call in test [2], in [3], in [4], in test [5], in test [6] and in test [7] was inactive. The call in test [8] and in test [10] was inactive.
On to `CCCC(CC)c1ccccc1` (centres undefined), for which the compound was called inactive in [1], in test [2], in test [3], in [5], in test [6] and in [8]. The call in [9] and in test [10] was inactive. The AC50 was 153 µM (active) in test [4] and 167 µM (active) in [7].
With `Cc1ccc(S(=O)(=O)N=C=O)cc1`, the compound was called inactive in test [1], in [2], in test [3], in test [4], in test [5] and in test [6]. The compound was called inactive in [7], in test [8], in test [9] and in test [10].
As to `CC(C)C(=O)OCCc1ccccc1`, the call in [1], in test [2], in [3], in test [4], in [5] and in test [6] was inactive. The compound was called inactive in [7], in test [8], in test [9] and in test [10].
Regarding `CCCCCCOc1ccc(N)cc1`, the call in [1], in [2], in test [3], in test [6], in test [7] and in test [8] was inactive. Also, the outcome in test [9] and in [10] was inactive. Besides, the AC50 was 155 µM (active) in [4] and 159 µM (active) in [5].
In the case of `CC(C)(CO)C(O)C(=O)NCCCO` (centres undefined), the outcome in test [1], in test [2], in test [3], in test [4], in test [5] and in [6] was inactive. For the same compound, the compound was classed as inactive in test [7], in [8], in test [9] and in test [10].
For the compound `C=C(C)C1CC=C(C)C(OC(C)=O)C1` (centres undefined), the outcome in test [1], in test [2], in test [3], in test [4], in test [5] and in test [6] was inactive. Besides, the compound was classed as inactive in [7], in test [8], in test [9] and in [10].
`CC(=O)/C=C/C1C(C)=CCCC1(C)C` (centres undefined): the outcome in test [1], in test [2], in [3], in test [4], in [5] and in test [6] was inactive. Besides, the result in [7], in [8] and in test [9] was inactive.
Turning to `Cc1c[nH]c(=O)[nH]c1=O`, the call in test [1], in test [2], in [3], in [4], in test [5] and in test [6] was inactive. Besides, the call in test [7], in test [8], in [9] and in [10] was inactive.
Consider `Nc1ncnc2nc[nH]c12`, for which the compound was called inactive in test [1], in test [2], in [3], in test [4], in test [5] and in test [6]. The call in test [7], in test [8], in test [9] and in test [10] was inactive.
For the compound `CCC(C)c1ccccc1` (centres undefined), the compound was called inactive in [1], in test [2], in test [3], in [4], in test [5] and in test [6]. Besides, the outcome in test [7], in test [8], in test [9] and in test [10] was inactive.
Take `C=C(C)C(=O)OCCCCCCCCCCCC`: the compound was classed as inactive in test [1], in test [2], in [3], in test [5], in [6] and in test [7]. Also, the call in test [8], in test [9] and in test [10] was inactive. In addition, in [4], the AC50 is 100 µM (active).
With `CCOC(=O)C1=NN(c2ccc(Cl)cc2Cl)C(C)(C(=O)OCC)C1` (centres undefined), the call in [1], in test [2], in test [3], in test [4], in test [5] and in test [6] was inactive. Moreover, the outcome in test [8], in [9] and in test [10] was inactive. The AC50 in [7] was 164 µM (active).
As to `O=C(O)CCCC(=O)O`, the outcome in test [1], in test [2], in test [3], in test [4], in [5] and in [6] was inactive. Also, the call in test [7], in test [8], in test [9] and in [10] was inactive.
`c1ccc(-c2nc3ccccc3[nH]2)cc1`: the compound was called inactive in [1], in test [2], in test [3], in test [4], in test [5] and in test [6]. In addition, the compound was classed as inactive in test [7], in test [8], in test [9] and in [10].
Consider `Nc1nc(N)nc(-c2ccccc2)n1`, for which the compound was classed as inactive in [1], in [2], in [3], in test [4], in test [5] and in [6]. Besides, the call in [7], in test [8], in test [9] and in test [10] was inactive.
Consider `COC(=O)c1ccc(C(=O)OC)c(C(=O)OC)c1`, for which the outcome in test [1], in test [2], in test [3], in test [4], in [5] and in [6] was inactive. In addition, the outcome in test [7], in [8], in test [9] and in [10] was inactive.
For the compound `Cc1c(Cl)cccc1Cl`, the outcome in test [1], in test [2], in [3], in test [4], in test [5] and in test [6] was inactive. Also, the outcome in test [7], in test [8], in test [9] and in test [10] was inactive.
Consider `CC(C)(CO)COC(=O)C(C)(C)CO`, for which the outcome in test [1], in [2], in [3], in test [4], in test [5] and in test [6] was inactive. The result in test [7], in test [8], in test [9] and in test [10] was inactive.
